Key:
Assay in all cases: PBM binding z-score (relative to random genomic background probes); higher = stronger binding; sequences stand for … in GC…GCGATTGACAGCGTAGAATGAAGG
[1] = tested on: RARg homodimer (NR concentration 270 nM)
Outline: (§1)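 Ligand-free nuclear receptor dimers were bound for 1 h to custom Agilent 4×180K protein-binding microarrays. Detection used antibodies against each partner (one per run). Binding z-scores rest on regression-normalized fluorescence, with random background probes as the reference.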

[2] = tested on: RXRa DBDmut IVT, anti-RXR (DBD mutation: RXRa K156A/R161A, NR concentration 90 nM)
Outline: as §1

[3] = tested on: RXRa homodimer (NR concentration 180 nM)
Outline: as §1

[4] = tested on: THRa:RXRa (NR concentration 90 nM, RXRa partner concentration 90 nM)
Outline: as §1

[5] = tested on: THRa homodimer (NR concentration 90 nM)
Outline: as §1

[6] = tested on: VDR homodimer (NR concentration 270 nM)
Outline: as §1

[7] = tested on: RARg:RXRa (NR concentration 270 nM, RXRa partner concentration 90 nM)
Outline: as §1

Sequence	PBM binding z-score [1]	PBM binding z-score [2]	PBM binding z-score [3]	PBM binding z-score [4]	PBM binding z-score [5]	PBM binding z-score [6]	PBM binding z-score [7]
CCGAGAAGGTTACGAGGGGGCATTCAGTGCGAAT	3.13	1.65	3.45	4.4	0.555	3.67	
CGTCCAAGGTCATAGGGGGTCAGTGAAGACAGAT	7.83	4.45	7.31	5.24	4.24	4.75	
TAGCCTAGTTCATGCGGGCCAGTATAGTGTCGGC	0.586	1.71	0.0808		-0.684	1.56	
CGTCAAAGTTCAACTAAGGTCACGTAAAGCACGC	8.89	4.75	7.65		5.58	6.52	
CGTCAAAGGTCAGCAGGTCAGTGAAAGCGACGTG	8.73	2.54		3.92	0.878	1.62	
AATACGGGGTCATCGTAGGCCAGAGTACGCACAG	7.15	4.86		4.99	2.62	6.13	
CGTCAAAGGTCAAGGTAACGTAACAGAAAGCAGC	8.73	3.48		4.25	1.83	1.62	
GATACGGGGTCAAGGCCAGAGTACGCGTATTGAT	6.89	4.16		4.23	2.04	4.85	7.3
CCTTAGGGGTCAAGGTTATAGCACGGGTGGTACG	7.42	3.5		4.36	1.39	4.22	
CAAAATAGGTCACAGAGGTCAAAGTCCGTGCGTA	8.18	3.08	8.46	4.74	2.2	6.13	
CAAACAAGGTCACGAAAGGTCAAAGTCGAATGAC	9.5	4.12		5.17	3.65	5.74	
CAAAATAGGTCACGAAAGGTCAAAGTCGAATGAC	8.76	2.5	8.89	5.07	1.51	3.8	
AGAACGAGGTCACGCTGAGTTGATAGCAGAGTAG	7.61	4.36		4.37	3.59	5.15	
CTATGTAGGTTAAGGGAGTCATTCAGTTTGAAAG	0.44	0.0971	0.802	0.572	-0.282	0.283	
ACTTACGGGTCAACGAGGTCATAGCACGCGTATA	6.95	3.65			3.64	7.5	7.14
GGAACGAGGTCAAAGTTGATAGCATCTGTCGACG	6.56	4.67		4.12	2.61	4.79	6.64
GCTTAAGGGTCAAAGGTTATAGCATGAATAGAAT	7.11	3.54	9.83	4.14	-0.296	2.8	
CCTCGGAGGTCAACAGGAGGTCAGAGCTGCCAGA	7.73	3.36	7.54	4.73	1.81	3.37	

Sequence	PBM binding z-score [1]	PBM binding z-score [2]	PBM binding z-score [3]	PBM binding z-score [4]	PBM binding z-score [5]	PBM binding z-score [6]	PBM binding z-score [7]
GCTGCGAGGTCAACTGATGGTCAGCTAAAGCTCG	7.44	4.3	7.17	4.33	2.9	3.42	
GCTGCTAGTTCAACTGATGGTCAGCTAAAGCTCG	1.07	1.97		0.297	-0.498	0.327	1.93
CAAAATAGGTCAAAGGTCAAAGTCGAGCCAACCA	7.97	2.84		4.79	1.18	2.93	
CGTCAAAGGTCAATGCTAGGTCAGTGAAAGCATT	8.73	3.76		4.77	1.42	2.5	
ATCGAAAGGTCAAAGGTGAGTATACCCACCCGAA	8.44	3.46		4.31	0.712	2.97	
ATATGTAGGTTAAAGGTCATTCAGGTTGGTTCGC	5.37	2.47		4.31	1.97	5.11	6.81
CGTCCAAGGTCACAGAGGTCAGTGAATGCCGAGT	8.03	3.92	7.67		3.95	6.67	
CCAACTAGGTCAAAGGACAGTGAAAGGCGACGTA	4.53	1.91	3.05	2.4	0.765	0.866	
TCTAGTTGGTCAAAGGTCACGCACTCGAAATGCG	7.23	1.92	8.9	4.31	2.52	3.12	
CGAACGAGGTCACCAGGACAGTGAAGAGGTTGGA	7.24	4.32		4.66	3.86	3.87	7.15
TATACGGGGTCAAAGGCCAGAGTACGAATGTCGA	6.78	4.48		4.43	1.72	5.21	
ATATGTAGGTCAAGGGTCATTCAGGTTGGTTCGC	6.02	2.84		4.58	2.22	4.28	7.22
TAGCCTAGGTCATTCAGGGGCAAGTATAGAAAGC	4.44	2.38	3.47		0.948	2.65	
CGTCCGAGGTCAAGGTCAGTGAAAGAGACTCGAA	7.79	4.19		4.37	3.97	4.69	
TGTCAAAGTTCAAAGGTGACGTAAGTATCCACAC	6.27	4.5		3.76	-0.183	4.97	6.99
CCTTAGGGGTCACTGACAGGTTATAGCATTTGGA	7.67	4.43		4.27	0.822	3.55	
CAAACGAGGTCACGAAAGGTCAAAGTCGAATGAC	9.89	4.62		5.28	4.41	6.31	
CCTACTGGGTCAAAGGTCATTGATTCCAATGCTC	5.88	2.87		4.52	1.69	3.95	
